The campaign covered roughly 52,000 compounds. About 4,300 (8.3%) were called active. Cut-off read from the data, not from the text of the source: active = survival mostly below about 52% (no sharp cut-off); inactive = mostly above about 56%. This excerpt belongs to a sample that is enriched for actives.

The subject of the test is DeltatarO mutant. The experiment in a line: growth inhibition of S. aureus wild type versus tarO mutant, primary screen, teichoic acid synthesis inhibitors, RN4220, OD600 (AID 463173). The settings on record: OD600, 18 h, active compounds read low, screened at 18.75 µg/mL (by protocol).
Consider `Cc1cc(C)c(Cn2c(=O)n(-c3ccccc3Cl)c(=O)c3c(C)c(C(=O)N(C)C)sc32)c(C)c1`, for which the survival is 86% (inactive).
As for `CCOc1ccccc1CNC(=O)CCCn1c(=O)c2cccn2c2ccc(F)cc21`, the figure is 33% (active).
As for `CCCNc1ccc(-c2nc(-c3ccccn3)no2)cc1[N+](=O)[O-]`, the figure is 111% (inactive); as for `O=S(=O)(Nc1ccc(-c2nc3ccccc3o2)cc1)c1ccccc1`, 24% (active).
The figure for `CCC(=O)Nc1cccc(OCc2cc(=O)n3cc(C)ccc3n2)c1` is 55% (inactive); for `Cc1oc(-c2ccccc2Cl)nc1CS(=O)CC(=O)NCc1ccccc1Cl` (stereo not given) it is 54% (inactive).
On to `CCC(C)NC(=O)c1sc2nc3n(c(=O)c2c1C)CCC3` (stereo not given), for which the survival is 93% (inactive).
The figure for `COc1ccc(Nc2ncnc3c2cnn3-c2ccc(C)cc2)cc1Cl` is 128% (inactive).
The figure for `Cc1c(CNC2CCCCCC2)c(C(=O)O)c(C)n1Cc1ccc(F)cc1Cl` is 80% (inactive); for `FC(F)(F)COc1nc(OCC(F)(F)F)nc(OCC(F)(F)F)n1` it is 74% (inactive).
Take `Cc1oc2ncn(CC(C)C)c(=O)c2c1C(=O)Nc1cccc(C(F)(F)F)c1`: the survival was -1% (active).
The figure for `O=C(CN1C(=O)CCc2cc(S(=O)(=O)N3CCCCC3)ccc21)NCc1ccc(Cl)cc1` is 78% (inactive); for `OCCN(CCO)CC(O)Cn1c2ccc(Br)cc2c2cc(Br)ccc21` (stereo not given) it is 2% (active).
The figure for `CCOc1ccccc1NC(=O)Cn1c(=O)n(C(C)C)c(=O)c2oc3ccccc3c21` is 109% (inactive); for `COc1ccc2c(Sc3ccccc3)c(C(=O)NCc3cc(Br)ccc3OC)[nH]c2c1` it is 95% (inactive).
The figure for `COc1ccccc1C(=O)OCc1cc(=O)n2nc(C3CCCCC3)sc2n1` is 97% (inactive); for `COc1ccc(CCNC(=O)C(=O)NCC(c2ccco2)S(=O)(=O)c2ccc(C)cc2)cc1` (stereo not given) it is 134% (inactive); for `CCNC(=O)c1c(C)oc2ncn(C)c(=O)c12` it is 91% (inactive).
`COc1ccc(NC(=O)c2nn(C)c3c2CS(=O)(=O)c2ccccc2-3)cc1Cl`: the survival is 56% (active).
The figure for `CCc1ccc(NC(=O)N(Cc2cn(CC)c3ccccc23)C2CCCCC2)cc1` is -13% (active); for `CCc1ccc(-n2c(=O)c3c4c(sc3n(Cc3ccc(C)cc3)c2=O)CCC4)cc1` it is 132% (inactive).
`COC(=O)CN1C(=O)CSc2ccc(S(=O)(=O)Nc3ccccc3)cc21`: the survival is 91% (inactive).
For the compound `COCCn1c(C)cc(O)c(C(c2ccccc2Cl)N2CCN(c3ccccc3)CC2)c1=O` (stereo not given), the survival was 87% (inactive).
With `C=CCc1ccccc1OCCn1c(C2CC(=O)N(Cc3ccc(F)cc3)C2)nc2ccccc21` (stereo not given), the survival is 0% (active).
The figure for `Cc1ccc(Nc2ncnc3onc(C)c23)cc1Cl` is 67% (inactive); for `Cc1cccc(CCNC(=O)c2sc3nc4n(c(=O)c3c2C)CCCC4)c1` it is 85% (inactive).
On to `CCc1cccc(C)c1NC(=O)c1cc(C)nc2c1c(C)nn2-c1cccc(Cl)c1C`, for which the survival is 88% (inactive).
The figure for `Cc1ccc2oc(=O)c3cnn(CC(=O)N4CCN(c5ccccc5)CC4)c3c2c1` is 123% (inactive); for `CCN(C(=O)c1cc2c(s1)-c1ccccc1OC2)c1cccc(C(F)(F)F)c1` it is -1% (active); for `Cc1c(Cl)cccc1NC(=O)CC(c1ccc(F)cc1)N1Cc2ccccc2C1=O` (stereo not given) it is 37% (active).
As for `CCOC(=O)c1sc(N2C(=O)c3oc4ccccc4c(=O)c3C2c2ccc(C(C)(C)C)cc2)nc1C` (stereo not given), the figure is 51% (active); as for `Nc1nonc1-c1nc2ccccc2n1Cc1c(Cl)cccc1Cl`, 50% (inactive); as for `Cc1nc2c(C(=O)NCCc3ccccc3)c[nH]n2c(=O)c1Cc1ccccc1F`, -13% (active).
The figure for `Cc1ccc(NC(=O)c2c(C)oc3ccc(O)c(CN(C)Cc4ccccc4)c23)c(C)c1` is 73% (inactive); for `CCN(C(=O)c1cnc(N2CCOCC2)c2ccccc12)c1cc(C)ccc1C` it is 94% (inactive); for `CCOc1ccc(-c2c(C)nn3c(C)c(C(=O)Nc4cc(C)cc(C)c4)cnc23)cc1OCC` it is 118% (inactive).
With `CCc1nnc(NC(=O)CSC2=NC(=O)C(NC(C)=O)C(=O)N2)s1` (stereo not given), the survival was 99% (inactive).
In the case of `CCCCN(CCCNC(=O)c1cc(Nc2ccc(OC)cc2OC)nc2ccccc12)Cc1ccccc1`, the survival is 99% (inactive).
The figure for `Cc1cc(C)cc(OCCSc2nc(-c3cccs3)nc3cc(=O)[nH]n23)c1` is 67% (inactive); for `COc1ccc(NC(=O)CC2C(=O)N(c3ccc(C)cc3)C(=O)N2CCc2ccccc2)cc1` (stereo not given) it is 62% (inactive); for `Cc1ccc2nc(NCc3ccc(F)cc3)c3nncn3c2c1` it is 121% (inactive).
As for `CCOc1ccc(C(=O)Nc2ccc3oc(-c4ccc5ccccc5c4)nc3c2)cc1`, the figure is 74% (inactive).
The figure for `O=C(Cc1ccccc1)Nc1c(C(=O)c2ccccc2)oc2ccccc12` is 3% (active); for `CCOC(=O)c1ccc(N2C(=O)c3n[nH]c(-c4ccco4)c3C2c2ccc(OCC)cc2)cc1` (stereo not given) it is 91% (inactive).
On to `Cc1cn2c(=O)cc(COC(=O)COc3ccc(F)cc3)nc2s1`, for which the survival was 70% (inactive).
As for `CN(C)c1ccc(CNC(=O)CN2C(=O)CCn3nc(-c4cn(C)c5ccccc45)cc32)cc1`, the figure is 54% (inactive).
As for `COc1ccc(-c2nc3ccc(NS(=O)(=O)c4ccc(C)cc4)cc3o2)cc1`, the figure is 45% (inactive); as for `Cc1nc(-c2ccccc2)sc1-c1ccc(SCC(=O)NCc2ccc(F)cc2)nn1`, 53% (inactive).
Consider `Cc1c(C(=O)N2CCCCCC2)c(S(=O)(=O)NCc2ccccc2)c(C)n1C`, for which the survival was 77% (inactive).
As for `CCc1ccc2occ(CC(=O)Nc3ccc(OC)c(Cl)c3)c2c1`, the figure is 88% (inactive).
As for `N#Cc1ccccc1NC(=O)C(=O)NCC(c1ccc2c(c1)OCO2)N1CCOCC1` (stereo not given), the figure is 71% (inactive).
Consider `CCOc1ccc(CNS(=O)(=O)c2c(C(=O)N3CCC(C)CC3)c(C)n(C)c2C)cc1OC`, for which the survival is 81% (inactive).
The figure for `Nc1nc(Nc2ccccc2F)sc1C(=O)c1ccc(Cl)cc1` is 2% (active); for `COc1ccc(CCNc2oc(COc3cccc(C)c3)nc2C#N)cc1OC` it is 95% (inactive); for `Cc1cccc(S(=O)(=O)c2cn(Cc3ccc(F)cc3)c3cc(N4CCCCC4)c(F)cc3c2=O)c1` it is -2% (active).
For `O=C(NCCN1CCCCC1)c1ccc(Cn2c(SCc3cccc(F)c3)nc3cccnc32)cc1`, the survival was 103% (inactive).
Take `C#CCn1c(O)c(N=NC(=O)c2ccccc2-n2cccc2)c2ccccc21`: the survival was 60% (inactive).
As for `CC(C)c1ccccc1NC(=O)CN1C(=O)c2cccc3cccc1c23`, the figure is 40% (active); as for `CC(=O)Nc1cccc(NC(=O)CCn2cnc3cc(C)c(C)cc32)c1`, 62% (inactive).
The figure for `COC(=O)CSc1nc2sc3c(c2c(=O)n1-c1ccc(C)cc1)CC(C(C)C)OC3` (stereo not given) is 61% (inactive); for `O=C(CN1c2ccccc2S(=O)(=O)c2ccccc21)Nc1ccccc1Cl` it is 57% (inactive).
As for `Cc1ccc(Cn2cc(CCC(=O)NC3CCC(C)CC3)c3ccccc32)cc1` (stereo not given), the figure is 74% (inactive); as for `COc1ccc(-n2cc(C(=O)NCCc3cc(OC)ccc3OC)c3ccccc3c2=O)cc1`, 55% (active).
As for `COc1ccc(C(=O)NCC(c2cccnc2)N2CCN(c3ccccc3OC)CC2)cc1` (stereo not given), the survival was 77% (inactive).
The figure for `CCCCOc1ccc(Cn2c(=O)sc3ccccc32)cc1OC` is -3% (active).
The figure for `O=C(CCSCc1cccc(Cl)c1)NCc1ccc(F)cc1Cl` is 102% (inactive); for `COc1cccc(C(=O)CN2C3=NCCN3c3ccccc32)c1` it is 106% (inactive); for `COc1ccccc1CN(Cc1ccco1)c1cnc(S(C)(=O)=O)nc1C(=O)Nc1cc(C)ccc1C` it is 58% (inactive).
In the case of `Cc1cc(Nc2ccc(C)c(C)c2)n2cnnc2n1`, the survival was 94% (inactive).
The figure for `CCOC(=O)c1cccc(NC(=O)CCC(=O)N2CC(C)Oc3ccc(C)cc32)c1` (stereo not given) is 51% (inactive); for `O=C1CCSc2ccc(S(=O)(=O)Nc3ccc(Cl)c(C(F)(F)F)c3)cc2N1` it is 72% (inactive); for `Cc1nc2ccccn2c(=O)c1NC(=O)c1ccc(F)c(F)c1` it is 99% (inactive).
As for `CCc1cccc(NC(=O)CCS(=O)(=O)c2cc(Br)cc3c2N(C(C)=O)CC3)c1`, the figure is 144% (inactive); as for `COC(=O)c1cc2sccc2n1Cc1nc(-c2ccc(Cl)cc2)oc1C`, 90% (inactive); as for `CN(Cc1ccc(F)cc1)S(=O)(=O)c1nnc(NC(=O)c2ccc(F)cc2)s1`, 81% (inactive).
As for `Cc1ccccc1C(=O)n1nc(-c2cccnc2)nc1NCc1ccc(F)cc1`, the figure is 48% (inactive).
Regarding `COc1ccc(NC(=O)CSc2nc3ccncc3[nH]2)c(OC)c1`, the survival was 95% (inactive).
The figure for `CCOC(=O)c1cnc2cc(C(F)(F)F)ccc2c1N1CCN(c2cccc(Cl)c2)CC1` is 84% (inactive); for `Cc1cccc(N2CCN(C(=O)C3CCCN(S(=O)(=O)c4ccc5c(c4)oc(=O)n5C)C3)CC2)c1C` (stereo not given) it is 84% (inactive).
As for `COc1ccc(C(=O)N2CC(=O)Nc3ccc(Br)cc3C2c2ccc(F)cc2)cc1OC` (stereo not given), the figure is 48% (inactive).
As for `Cc1cc(C)cc(Nc2nc3cc(Cl)c(Cl)cc3nc2-n2nc(C)cc2C)c1`, the figure is 89% (inactive); as for `Cc1ccc(S(=O)(=O)c2nc(-c3cccc(Cl)c3)oc2NCc2ccccc2)cc1`, 168% (inactive).
Consider `CCn1c(=O)c2cc(C(=O)NCCc3cccc(C)c3)sc2c2ccccc21`, for which the survival is 70% (inactive).
For `COc1ccc(NC(=O)c2c(NC(=O)COc3ccccc3)sc3c2CCCCC3)cc1`, the survival was 72% (inactive).
For `COC(=O)c1ccccc1NC(=O)[C@H]1O[C@@H]2OC(C)(C)O[C@@H]2[C@H]2OC(C)(C)O[C@H]21`, the survival was 95% (inactive).
The figure for `CCOC(=O)c1[nH]c(C)c(C(=O)NCc2ccc(F)cc2)c1C` is 79% (inactive); for `O=C(Nc1ccc2c(c1)oc1ccccc12)c1cccs1` it is 69% (inactive); for `Cc1cc(=O)[nH]c(SCC(=O)N2CCN(c3ccccc3)CC2)n1` it is 81% (inactive).
As for `COc1ccc(C2C=C(c3ccccc3)Nc3nc(NC(=O)/C=C/c4ccccc4Cl)nn32)cc1` (stereo not given), the figure is 96% (inactive).
As for `CCn1c2ccccc2c2cc(CN3CCN(Cc4ccco4)CC3)ccc21`, the figure is 81% (inactive).
